# High-throughput results deposited in PubChem BioAssay by National Center for Advancing Translational Sciences (NCATS).
# DT40 TDP1 no CPT: qHTS for Inhibitors of human tyrosyl-DNA phosphodiesterase 1 (TDP1): qHTS in cells in absence of CPT; Potency, µM (series often up to 46.2 µM), actives largely listed as inhibitors; DT40 Tdp1-/- hTDP1 cells, no CPT, ATP luminescence, 48 h; 420,000 compounds, 15% hits; note: nearly all actives have a fitted effect of over 55% in size
#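 Compound effects on proliferation are scored in DT40 Tdp1-/-;hTDP1 cells in the absence of CPT. ATP levels (CellTiter-Glo luminescence) are recorded after a ≥48 hr, 37 °C incubation.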
# Chronic BCR inh: chronic active BCR signaling inhibition; Potency, µM (series often up to 46.1 µM), actives largely listed as inhibitors; AID 493014; 340,000 compounds, 0.05% hits; ABC-DLBCL IkBa-CBG/CBR reporter, luminescence ratio, 4 h; active = well fitted inhibition curve with a large enough effect in the signal ratio, with a control signal flat, not every such curve was filed as active; inconclusive = small, poorly fitted or top-dose-only effect, or effect the other way, or a change in a side signal; the % refers to the signal ratio
#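 Cell line TMD8 (human ABC DLBCL), stably expressing tet-inducible CBG68-IkBa fusion and CBR; IMDM/0.5% FBS; cpd up to 46 uM; dox induction, 4 h, 37C/5% CO2; dual luminescence; green/red ratio; MG132 control.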
# MCF10A rerep: inducers of DNA re-replication in MCF 10A breast cells; MCF 10A DNA re-replication, Hoechst nuclear intensity, 48 h; Potency, µM (highest dose often 46.1 µM), usual class: activators; 350,000 compounds, 2.9% hits; note: nearly all actives have a fitted effect of over 50% in size
# IL-1B inflam inh: blocks inflammasome-driven IL-1 beta release. THP-1 LPS/ATP IL-1B secretion, AlphaLISA, 16 h; hits give low values. 360,000 compounds, 4.7% hits. activity change, % at 57.5 µM; in the data active = activity change below about -50%; inconclusive = mostly about -30% to -49%
#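 Secreted IL-1B measured by AlphaLISA bead assay after 16 h compound exposure of THP-1 cells; compounds (final up to 57.5 uM) added 1 h before LPS (250 ng/mL) and ATP (1.25 mM) stimulation; lower signal means less secretion.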
# SW480 rerep: induces DNA re-replication in SW480 colon adenocarcinoma cells; Potency, µM (top dose mostly 46.1 µM), hits mostly activators; 340,000 compounds, 1.8% hits; SW480 DNA re-replication, Hoechst DNA content imaging, 48 h; note: nearly all actives have a fitted effect of over 55% in size
#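 Hoechst fluorescence of nuclei (405 nm excitation, 500-530 nm emission) measured by plate-scanning imager after 48 hr compound exposure at 37 C; re-replication scored as increased number of nuclei with elevated intensity.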
# DT40 TDP1 CPT: growth inhibition of DT40 Tdp1-/-;hTDP1 cells with camptothecin (screen for TDP1 inhibitors) | Potency, µM (top dose mostly 46.2 µM), hits mostly inhibitors | 420,000 compounds, 12% hits | AID 686979 | chicken DT40 Tdp1-/-;hTDP1 cells + 20 nM CPT, ATP luminescence, 48 h; note: nearly all actives have a fitted effect of over 55% in size
#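 Cell growth measured by CellTiter-Glo luminescence after a minimum 48 h, 37 C compound exposure with 20 nM CPT in Tdp1-knockout DT40 cells stably expressing hTDP1, seeded 400/well; qHTS titration format.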
# Hits are given with their value; – = inactive; ? = inconclusive; · = not tested or not shown; [ ] = remark or other dose. Shown are actives, neighbours in structure and some others; about 19% of the full set was active somewhere. Unless noted, calls come from the whole dose curve; as a rule, active = well fitted curve in the direction sought with a large enough effect; inconclusive = small, poorly fitted or top-dose-only effect, or another doubt; inactive = no such curve, though single readings can be large; an effect the other way counts as inactive or inconclusive.
SMILES,DT40 TDP1 no CPT,Chronic BCR inh,MCF10A rerep,IL-1B inflam inh,SW480 rerep,DT40 TDP1 CPT
CN(C)CCCN(C(=O)c1ccc(S(=O)(=O)N2CCc3ccccc3C2)cc1)c1nc2c(F)cccc2s1,?,–,–,-51,–,?
CCC(C)NC(=O)CSc1nc2cc3c(cc2c(=O)n1CCCC(=O)NCCc1ccc(OC)c(OC)c1)OCO3 (configuration not stated),–,–,·,·,·,–
Cc1ccc(CNC(=O)c2ccc(Cn3c(=O)c4ccccc4n(CC(=O)Nc4ccc(C)cc4C)c3=O)cc2)cc1,?,·,·,·,·,16µM
O=[N+]([O-])c1ccc(-c2cnc(SCc3ccccc3Cl)[nH]2)cc1,–,?,?,–,–,–
CCOC(=O)N1CCN(Cc2nc3cc(NC(=O)c4ccc(F)cc4)ccc3n2C(C)C)CC1,1.03µM,·,·,·,·,0.92µM
CN(NC(=O)NN(C)C(=O)c1ccccc1)C(=O)c1ccccc1,?,·,–,–,–,?
CC[N+](C)(CC)CCOC(=O)C(O)(c1ccccc1)C1CCCCC1 (configuration not stated),?,–,–,-55,–,?
COCCn1c(=O)c(-c2cccs2)nc2cnc(N3CCOCC3)nc21,–,·,·,·,·,–
COc1cccc(OCc2cc(C(=O)N3CCCC3c3ccccn3)no2)c1 (configuration not stated),?,–,–,–,–,?
Cc1ccc(N2CC(NC(=O)c3ccc(S(=O)(=O)N4CCOCC4)cc3)CC2=O)cc1C (configuration not stated),?,–,·,·,·,?
COc1ccc(NC(=O)c2ccc(-c3nc(COc4ccccc4)c(C)o3)cc2)cc1,–,·,·,·,·,–
COc1ccccc1NC(=O)N[C@@H](Cc1c[nH]c2ccccc12)C(=O)NN,?,–,?,–,–,–
COc1ccc(-c2nc(CCNC(=O)c3cccs3)cs2)cc1,21µM,–,–,–,–,16µM
Cc1ccc2cc(CCNC(=O)c3cccc([N+](=O)[O-])c3)c(=O)[nH]c2c1,21µM,?,–,–,–,21µM
O=C(N/N=C/c1c(F)c(F)c(F)c(F)c1F)c1cc(-c2ccccc2)nc2ccccc12,–,?,–,–,–,?
COc1cc(=O)n2c(c1C(=O)NCc1ccco1)CCN(Cc1cccc(Cl)c1)CC2,–,·,·,·,·,–[9.04 µM]
CCn1cc(/C=C(\NC(=O)c2ccc(OC)c(OC)c2)C(=O)N2CCN(C)CC2)c2ccccc21,–,–,–,–,–,?
COC(=O)C1=C(C)N(c2ccc(F)cc2)/C(=C/c2ccc(O)cc2)C1=O,?,?,–[9.22 µM],–,–,–
CC(=O)C1=C(O)C(=O)N(c2ccc(Br)cc2)C1c1ccccc1[N+](=O)[O-] (configuration not stated),–,–,?,–,–,–
Cn1c(=O)c2c(ncn2CC(=O)OCC(=O)c2ccc(Br)cc2)n(C)c1=O,26µM,·,·,–,·,16µM
COC(=O)CSC1=C(C#N)C(c2ccc(F)cc2)CC(=O)N1 (configuration not stated),?,–,–,–,–,–
O=CNc1cc(-c2ccc(C(=O)NC3CC3)cc2)cn2c(-c3ccc(F)c(Cl)c3)cnc12,13µM,·,·,–,·,18µM
O=C(Nc1ccccc1C(=O)O)c1ccc(Cl)c(S(=O)(=O)N2CCOCC2)c1,?,?,–,–,–,?
CN(c1cccc(NC(=O)CSc2ccc(Cl)cc2)c1)S(C)(=O)=O,11µM,–,–,–,–,10µM
O=C(c1ccccc1)c1ccc(C(=O)N2CCN(c3ccc(F)cc3)CC2)o1,11.6µM,–,–,–,–,?
SMILES,DT40 TDP1 no CPT,Chronic BCR inh,MCF10A rerep,IL-1B inflam inh,SW480 rerep,DT40 TDP1 CPT
CCn1c(SCC(=O)c2[nH]c(C)c(C(C)=O)c2C)nnc1-c1ccccc1,26µM,–,–,–,–,23µM
Cc1ccc(C(=O)CSc2nsc(C)c2C#N)cc1,–,–,–,–,–,?
CCCCN1C2CCCC1CC(NC(=O)c1cccc(Cl)c1)C2 (configuration not stated),23µM,–,–,–,–,?
COc1cccc(-n2c(SCC(=O)N3CCc4ccccc43)nnc2-c2c[nH]c3ccccc23)c1,23.1µM,–,–,–,–,16.4µM
Cc1sc2ncnc(Sc3ccccc3C(=O)O)c2c1C,–,–,–,–,–,–
COc1ccc(C(=O)OCC(=O)c2ccc(C3CCCCC3)cc2)cc1,20µM,–,–,–,–[9.22 µM],?
CC(C)[C@@H](C)/C=C/[C@@H](C)[C@H]1CC[C@H]2/C(=C/C=C3\C[C@@H](O)CC[C@@H]3C)CCC[C@]12C,16.8µM,·,·,·,·,?
CCCn1c(NCc2ccco2)nc2c1c(=O)n(C)c(=O)n2C,13µM,?,–,–,–,?
Cc1ccc(C(=O)Nc2nnc(-c3ccco3)o2)cc1C,15µM,?,?,–,–,23µM
CCCN=C(C)c1c(-c2ccccc2)[nH]n(-c2nc3ccccc3s2)c1=O,26µM,?,–,–,–,?
Cc1ccc(-c2csc3ncnc(Sc4nnnn4-c4ccccc4)c23)cc1,5.62µM,·,·,·,·,7.08µM
CCOC(=O)c1ccc(N2C(=O)c3n[nH]c(-c4ccco4)c3C2c2ccc(C(=O)OC)cc2)cc1 (configuration not stated),15µM,·,·,·,·,26µM
COC(=O)C1=C(C)N(c2ccc(Cl)c(Cl)c2)C(=O)C1,5.17µM,?,?,–,?,5.17µM
Cc1ccc(CNC(=O)[C@H](C)[C@H]2C[C@]2(C)[C@H](NC(=O)OCc2ccccc2)c2ccccc2)o1,16µM,?,?,–,?,?
Cc1ccnc(NC(=O)CCN2C(=O)c3ccccc3S2(=O)=O)n1,–,–,–,–,–,–
CCOC(=O)c1c(C)nc(C)c(C(=O)OCC)c1-c1ccccc1,–,–,–,–,–,–
COc1ccc(C(C(=O)NCc2ccccc2)N(C(=O)c2snc(C(N)=O)c2N)c2ccccc2OC)cc1 (configuration not stated),?,–,–,-55,?,?
Cc1ccc2oc(=O)cc(CN3CCN(Cc4ccccc4)CC3)c2c1,–,–,–,–,–,–
CC1=C(c2ccc(Cl)cc2)S(=O)(=O)NC1=NCCCN1CCN(c2cc(C)ccc2C)CC1,5.2µM,·,·,·,·,2.6µM
CCCNC(=O)C1(C)CCN(CCOc2ccc(Cl)cc2)C1 (configuration not stated),–,·,·,–,·,–
COc1ccc(NC(=O)/C=C/c2cc(Br)ccc2OC)cc1,21µM,–,?,–,–,?
COc1ncc2ncc(=O)n(C[C@H]3CCCO3)c2n1,–,·,·,·,·,–
CCc1nnc(NC(=O)CSc2nc(C)cs2)s1,–,–,–,–,–,?
CCOCCn1c(N2CCCC2)nc2c1c(=O)n(C)c(=O)n2C,?,–,–,–,–,?
